# mHTT CaM bind: disrupts binding of mutant huntingtin to calmodulin; AlphaScreen His-mHTT/GST-CaM binding, luminescence; inhibition, % at 15 µM; hit rate 3.6% among 190,000; AID 1671202;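 further: 0% = both proteins with DMSO and 100% = one protein alone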
# Pf apPOL inh: Pf-apPOL DNA polymerase inhibition; Recombinant Pf-apPOL, molecular beacon fluorescence, 1.5 h; inhibition, % at 10 µM; hit rate 0.25% among 210,000
# * marks the source's active call; other numbers are inactive results; i = inactive; . = no result given; + = active, no number; ! = not active in a repeat. The list is not random: actives were taken first. Their share in the collection is about 3.6%. No stated cut-off is given here; in the data, active means inhibition above about 50%; inactive means the rest.
SMILES,mHTT CaM bind,Pf apPOL inh
COCCn1cc2c3c(cccc31)CN(C(=O)COC)CC2,30,-1
CN(C)c1ccc(-c2nc(-c3ccc(=O)n(C)c3)no2)cc1,9,5
Oc1cccc(Nc2nc(-c3ccc(Cl)cc3)cs2)c1,97*,-5
CCCc1nc2cccnc2n1C1CCN(C(=O)CCc2ccc(OC)cc2)C1 (centres undefined),11,-5
O=C1CCN(Cc2ccccc2)CCN1[C@H](CSc1ccccc1)Cc1ccccc1,38,-3
CCOc1ccccc1NC(=O)C1c2cc(OC)c(OC)cc2C(=O)N2CCc3ccccc3C12 (centres undefined),54*,-3
Cc1ccc2cccc(SCC(=O)Nc3ccc(F)cc3)c2n1,-1,-14
Fc1ccc(Nc2nc(-c3ccc(Cl)cc3)cs2)cc1,71*,-2
CCOC(=O)N1CCN(c2nnc(SCC(=O)Nc3ccccc3)s2)CC1,-12,-5
COc1ccc(N2COc3ccc(Cl)cc3C2)cc1,73*,2
COc1ccccc1NCN1C(=O)S/C(=C\c2ccc(F)cc2)C1=O,23,0
Cc1ccccc1NC(=O)N1CCc2c(c(COc3cccc(F)c3)nn2C)C1,19,-4
CC(=O)N1CCC2(CC1)N=C(c1ccccc1O)CC(c1ccc(C)cc1C)N2 (centres undefined),58*,-5
COc1ccc(C(C[N+](=O)[O-])Sc2cccc3cccnc23)cc1 (centres undefined),100*,-4
CSC1=N/C(=C\c2cc(Br)ccc2OCC(=O)O)C(=O)S1,68*,-3
CCN(CC)C(=O)CSc1nc(O)cc(=O)[nH]1,-2,-2
CCNC(=O)c1ccccc1-c1ccccc1C(=O)O,-5,-3
CCOc1ccccc1NC(=O)C1c2ccccc2C(=O)N2CCc3ccccc3C12 (centres undefined),15,1
CC(=O)Nc1ccc(Nc2nc(-c3c(C)nc4ccccn34)cs2)cc1,21,-4
CCOc1ccccc1C(=O)n1cc(Cl)cn1,-5,98*!
CCOc1cc(C2C(C#N)=C(N)Oc3n[nH]c(-c4ccccn4)c32)ccc1O (centres undefined),52*,-2
CCOc1ccc(N=C2C(=O)Nc3ccccc32)cc1,35,-2
Cn1nccc1C(=O)N1CCC(CCOc2ccc(F)cc2)CC1,-1,-8
COc1ccc(NC(=O)C2C(C=C(Cl)Cl)C2(C)C)cc1 (centres undefined),-36,-6
CCN1/C(=C/c2cccc[n+]2C)Sc2ccccc21,3,-8
SMILES,mHTT CaM bind,Pf apPOL inh
CCC1CN(C(=O)Nc2cccc(C(F)(F)F)c2)c2ccccc2O1 (centres undefined),-39,-4
COc1nccnc1NS(=O)(=O)c1ccc(NC(=O)COc2cc(C)c(Cl)c(C)c2)cc1,50*,9
COc1cccc(CN2CCCC(c3n[nH]c(C4CC4)n3)C2)c1OC (centres undefined),1,0
Cc1ccccc1CSc1nc2c(cnn2-c2ccccc2)c(=O)[nH]1,-1,-1
Clc1cccc(CN2CCc3nc(N4CCN(c5ncccn5)CC4)ncc3C2)c1,100*,-6
Cc1nc(C)c(-c2ccc(SCC(=O)c3ccc([N+](=O)[O-])cc3)nn2)s1,21,2
CCn1ccc2sc(C)c(C(=O)N3CCN(c4ccccc4)CC3)c2c1=O,59*,-7
Fc1cccc(CN2CCc3nc(N4CCN(c5ncccn5)CC4)ncc3C2)c1,100*,-3
O=S(=O)(c1cccc2cccnc12)N1CCC(n2cccc2)CC1,.,0
Cc1cc(=O)n2ccc(CN3CCCCC3)c(O)c2n1,92*,1
CCCC(=O)N1CCCC(c2ccnc(Nc3ccc(F)cc3)n2)C1 (centres undefined),2,-4
OC[C@@H]1[C@@H](c2ccc(F)cc2)C(c2ccc(F)cc2)=NN1c1ccccc1,89*,-6
COc1cc(C=Nn2c(C)nc3c(ncn3-c3ccccc3)c2=O)cc(OC)c1OC,.,-7
COc1ccc(NC2=CC(=NS(=O)(=O)c3ccc(Cl)cc3)c3ccccc3C2=O)cc1,35,0
COc1cc(C2c3sc(=O)[nH]c3SC3C4CCC(C4)C23)ccc1O (centres undefined),57*,2
CC1CCCCN1C(=O)C1CC(=O)N(c2ccc(F)cc2)C1 (centres undefined),1,-2
Cc1c(C(=O)NC2CCCCC2)sc2ncn(Cc3ccccc3F)c(=O)c12,-1,-12
COc1ccc(N2CCN(C(=O)C3c4ccccc4CC(=O)N3C(C)C)CC2)cc1 (centres undefined),22,4
O=[N+]([O-])c1cc2c(cc1CN1CCN(c3ccc(F)cc3)CC1)OCO2,30,0
O=C(O)/C(=C\c1ccco1)NC(=O)c1ccc(Cl)cc1Cl,-1,-13
COc1ccc(S(=O)(=O)Nc2ccccc2C)cc1OC,-3,-4
CC(C)C(=O)N1CCc2c(c(C(=O)NCc3ccccc3)nn2C)C1,0,-6
CCOc1cccc(/C=C/c2ccc3cccc(O)c3n2)c1OC,48,1
CN(C)S(=O)(=O)N1CCN(Cc2nc3ccccc3[nH]2)CC1,-15,-4
CCC(=O)NCc1nc2c(n1C)CN(C(=O)Nc1ccccc1Cl)CC2,3,-2
